# Measurements reported in the supplement of paper PMC6555819.
# Key:
# Experiment in all cases: PBM binding z-score (relative to random genomic background probes); higher = stronger binding; sequences stand for … in GC…GCGATTGACAGCGTAGAATGAAGG
# [1] = system: FXR:RXRa (NR concentration 270 nM, RXRa partner concentration 90 nM)
# Summary of the method: (§1)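 Binding z-scores were set against random background probes. The data came from custom Agilent 4×180K protein-binding microarrays carrying double-stranded probes with 34-nt variable regions, incubated 1 h with ligand-free nuclear receptor dimers. Partner-specific antibodies detected binding, and scanned fluorescence was regression-normalized.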
# [2] = system: LXRa:RXRa (NR concentration 270 nM, RXRa partner concentration 90 nM)
# Summary of the method: as §1
# [3] = system: LXRa homodimer (NR concentration 270 nM)
# Summary of the method: as §1
# [4] = system: LXRb:RXRa (NR concentration 270 nM, RXRa partner concentration 90 nM)
# Summary of the method: as §1
# [5] = system: LXRb homodimer (NR concentration 270 nM)
# Summary of the method: as §1
# [6] = system: PPARa:RXRa (NR concentration 270 nM, RXRa partner concentration 90 nM)
# Summary of the method: as §1
# [7] = system: PPARg:RXRa (NR concentration 180 nM, RXRa partner concentration 90 nM)
# Summary of the method: as §1
# [8] = system: PPARg:RXRa 270nM:90nM, anti-RXR (NR concentration 270 nM, RXRa partner concentration 90 nM)
# Summary of the method: as §1
# [9] = system: PPARg:RXRa 30nM:10nM, anti-RXR (NR concentration 30 nM, RXRa partner concentration 10 nM)
# Summary of the method: as §1
# [10] = system: PPARg:RXRa 90nM:30nM, anti-RXR (NR concentration 90 nM, RXRa partner concentration 30 nM)
# Summary of the method: as §1
# [11] = system: PPARg:RXRa DBDmut IVT, anti-RXR (DBD mutation: RXRa K156A/R161A, NR concentration 270 nM, RXRa partner concentration 90 nM)
# Summary of the method: as §1
# [12] = system: PPARg:RXRa IVT, anti-PPARg (NR concentration 270 nM, RXRa partner concentration 90 nM)
# Summary of the method: as §1
# [13] = system: PPARg DBDmut:RXRa IVT, anti-PPARg (DBD mutation: PPARg1 K132A/R137A, NR concentration 270 nM, RXRa partner concentration 90 nM)
# Summary of the method: as §1
# [14] = system: PPARg DBDmut IVT, anti-PPARg (DBD mutation: PPARg1 K132A/R137A, NR concentration 270 nM)
# Summary of the method: as §1
# [15] = system: PPARg homodimer (NR concentration 180 nM)
# Summary of the method: as §1
# [16] = system: PXR:RXRa (NR concentration 270 nM, RXRa partner concentration 90 nM)
# Summary of the method: as §1
# [17] = system: PXR homodimer (NR concentration 270 nM)
# Summary of the method: as §1
# [18] = system: RARa:RXR (NR concentration 270 nM, RXRa partner concentration 90 nM)
# Summary of the method: as §1
# [19] = system: RARa homodimer (NR concentration 270 nM)
# Summary of the method: as §1
# [20] = system: RARb:RXRa (NR concentration 270 nM, RXRa partner concentration 90 nM)
# Summary of the method: as §1
Sequence,PBM binding z-score [1],PBM binding z-score [2],PBM binding z-score [3],PBM binding z-score [4],PBM binding z-score [5],PBM binding z-score [6],PBM binding z-score [7],PBM binding z-score [8],PBM binding z-score [9],PBM binding z-score [10],PBM binding z-score [11],PBM binding z-score [12],PBM binding z-score [13],PBM binding z-score [14],PBM binding z-score [15],PBM binding z-score [16],PBM binding z-score [17],PBM binding z-score [18],PBM binding z-score [19],PBM binding z-score [20]
CAAACTAGGTCACCGGAAGGTTAAAGTCCGCATG,5.17,4.53,1.89,3.61,0.743,5.67,9.32,7.58,5.78,7.27,8.22,9.06,2.44,1.44,3.7,3.98,0.858,5.18,0.971,4.78
CTTGAAAGGTCGGTTGAGGTGAGTATACGGATAA,3.64,2.28,-0.0492,2.52,-0.354,3.43,0.512,1.27,0.216,0.942,0.154,0.996,-0.0609,0.067,0.811,3.33,0.421,2.5,-0.0411,2.97
CCTGCTAGGTCATGCTCAGCTAATCTACAGTATG,3.21,2.16,-0.266,1.38,-0.112,2.99,1.9,2.36,0.444,1.35,4.78,3.37,0.405,0.309,0.827,0.957,-0.979,2.05,-0.229,3.75
TAGCCTAAGTCAGATCGGGCCAGTATACGCTATA,0.0829,-0.914,-0.748,-0.879,-0.805,-0.43,0.157,-0.628,-0.321,-0.556,-0.799,-0.632,-0.42,-0.19,-0.984,-0.436,-0.363,-0.593,-0.92,-0.258
CCAGACAGGTGAGAAGGTAACTCATCCTCGATTA,0.223,0.195,0.213,0.16,-0.283,0.773,0.558,0.703,0.0272,0.508,1.17,0.6,-0.78,0.324,0.757,0.375,0.22,0.525,0.718,0.607
TCATATAGGTAAAAGCTAGGTGAAAGTCCGATCT,0.543,0.688,-0.0379,0.557,-0.187,1.69,1,2.74,4,3.37,3.84,2.83,1.06,1.08,0.659,0.255,0.0441,1.01,0.436,0.407
ATAGACAGGTGATGAAGGTAACTCAGGCTATCAT,-0.202,-0.185,-0.277,-0.324,0.162,-0.103,0.6,0.152,0.156,-0.14,-0.221,0.67,1.3,0.102,0.341,-0.261,0.251,-0.0358,0.641,0.316
CATACAGGGTCAGCCAGGCCAGAGTAGGGACGGC,4.87,3.33,-0.255,2.24,0.282,4.45,3.65,3.21,0.666,2.01,1,2.6,0.502,0.692,1.27,2.5,0.168,3.13,0.562,4.1
ATCGAAAGGTCGAGGTGACTATAGAGAAAGGGAA,4.61,3.47,0.0804,2.68,0.167,4.72,3.8,3.74,1.66,3.09,0.438,2.86,1.24,0.771,1.35,2.56,0.185,3.53,0.636,4.21
ACTAGCAGGCCACGTTTGGGTCACTCAAACAAAG,0.331,0.116,-0.479,0.601,-0.41,1.42,0.444,0.355,-0.448,-0.155,1.75,1.88,-0.646,-0.408,0.639,0.56,-0.664,1.3,-0.197,1.58
GATACAGGGTCAAGTCCAGAGTACGCGTATTGAT,7.3,4.84,0.0543,4.3,0.511,5.77,5.91,5.85,2.51,4.33,3.07,4.1,1.84,0.844,4.21,4.36,0.54,5.16,1.38,4.64
GATACAGGGACAAGGCCAGAGTACGCGTATTGAT,-0.342,-0.63,-0.318,-0.797,-0.748,-0.534,0.946,0.318,0.00447,-0.175,0.111,0.0816,-0.754,-0.819,0.187,-0.396,0.236,-0.445,-0.566,0.943
ATCTCTAGGTAAAGATAGTTCAGTGTATGCAAAT,0.705,4.16,0.797,0.893,0.581,1.05,0.827,0.452,0.59,0.44,1.71,1.89,0.591,1.15,1.3,1.32,0.866,1.11,0.968,0.53
TCAGACAGGTGAAGGTAATTCAGGTACGCAGTCG,1.15,1.22,-0.0461,1.11,0.0602,1.41,0.743,2.25,3.9,3.02,2.77,1.13,0.166,0.166,1.05,0.684,0.0937,1.21,0.385,1.08
